We go through 37 compounds from PubChem BioAssay AID651784 (National Center for Advancing Translational Sciences (NCATS), 2012).

Results filed as inconclusive are left out. The source made the active and inactive calls. The call rests on the fitted dose curve; in most records, active means well fitted inhibition curve with a large enough effect; inconclusive means small, poorly fitted or top-dose-only effect; inactive means no such curve, though single readings can be large or run the other way.
Potency means the concentration at half of the fitted maximal effect.

The assay is described as follows: Acumen qHTS Assay for Inhibitors of the mTORC1 Signaling Pathway in MEF (Tsc2-/-, p53-/-) Cells: Hit Validation.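 Further: phospho-rpS6 Ser235/236 immunofluorescence normalized to propidium iodide cell count; nearly all actives have a fitted effect of over 65% in size.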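 On activity change, negative = inhibition: cells exposed to compound for 24 hours; plate controls were DMSO for no effect and 7.5 nM rapamycin control for full effect.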 Conditions: Acumen imaging; activity change, negative = inhibition: at 37.3 µM (top of the series).
For the compound `CCS(=O)(=O)c1ncc(Cl)c(C(=O)N(Cc2ccccc2)c2ccc(OC)cc2)n1`, the Potency is 2.93 µM (active).
With `CCSc1ccccc1C(=O)Nc1ccc(-c2nc3ccccc3s2)c(O)c1`, the Potency is 13.1 µM (active).
Take `Cc1ccc(-c2noc(CCC(=O)N(C)c3ccccc3F)n2)cc1`: the activity change, negative = inhibition is 5.93%.
As for `CCOc1ccc(S(=O)(=O)N(C(C)=O)c2ccc3oc(C)c(C(=O)OC)c3c2)cc1`, the activity change, negative = inhibition was -69.9%.
For `CCOc1ccc(CC(=O)NC2CC(=O)N(c3ccc4c(c3)OCCO4)C2)cc1` (configuration not stated), the activity change, negative = inhibition was -2.04%.
As for `COc1ccc(CC(=O)Nc2sc3c(c2C(=O)Nc2cccc(C)c2)CCCCC3)cc1`, the Potency was 4.14 µM (active).
Turning to `COc1ccc(C(=O)c2sc(Nc3ccccc3)nc2N)cc1`, the activity change, negative = inhibition was -4.73%.
Regarding `COc1ccc(-c2ccc(CCC(=O)O)n2-c2ccccc2O)cc1`, the activity change, negative = inhibition is -2.33%.
As for `COc1ccc(N2CCN(C(=O)C(C)n3nc(C)c4sc5ccccc5c4c3=O)CC2)cc1` (configuration not stated), the activity change, negative = inhibition is 1.14%.
Same read-out and setting: as for `Cc1ccc(S(=O)(=O)c2nc(-c3cccs3)oc2SCC(=O)Nc2cc(C)cc(C)c2)cc1`, the figure is -132%; as for `Cc1ccc(-c2nn(C)c(=O)c3ccccc23)cc1S(=O)(=O)NCCCN(C)C`, 5.39%.
Consider `COc1ccc(-c2nc(C)c(CCNC(=O)c3ccccc3Br)s2)cc1OC`, for which the activity change, negative = inhibition was -7.02%.
For `Cc1cccc(C(=O)Nc2c(C(=O)NCc3ccc(Cl)cc3)sc3nc(C)cc(C)c23)c1`, the activity change, negative = inhibition was -92.4%.
The same measure, in the same setting: the value for `NS(=O)(=O)c1cc(C(=O)O)c(NCc2ccco2)cc1Cl` was 34.6%.
Turning to `COc1ccc2nc(NC(=O)c3nc(S(=O)(=O)Cc4ccccc4)ncc3Cl)sc2c1`, the Potency is 5.85 µM (active).
Turning to `COc1ccc(NC(=O)CSc2nc3ccccc3n2Cc2cccc(OC)c2)cc1`, the activity change, negative = inhibition is -5.71%.
As for `CCCN(c1ccccc1CC)S(=O)(=O)c1ccc2c(c1)CC(C)N2C(=O)C1CC1` (configuration not stated), the Potency was 0.521 µM (active).
Still for that read-out and setting: as for `CCCCOCc1cc(CN2CCN(c3cccc(Cl)c3)CC2)c(O)c2ncccc12`, the figure is 2.61 µM (active).
With `Cc1ccc(C)c(N2CCN(CCCNC(=O)Nc3ccc(Cl)cc3)CC2)c1`, the activity change, negative = inhibition was -77%.
For the compound `CCc1nn(CC(=O)NCc2ccccc2Cl)c(=O)c2cccn12`, the activity change, negative = inhibition amounted to 3.65%.
Consider `COc1ccc(S(=O)(=O)N(Cc2nc(-c3cccc(C)c3)no2)C2CCCCC2)cc1`, for which the activity change, negative = inhibition was -16.2%.
For `COc1ccccc1NC(=O)c1sc(-c2ccc(Cl)cc2)cc1N`, the activity change, negative = inhibition is 1.3%.
Consider `COc1ccc(CNC(=O)c2nc(S(=O)(=O)Cc3ccccc3)ncc2Cl)cc1`, for which the activity change, negative = inhibition is -99.8%.
Take `O=C(NCC1CCN(Cc2cccc(Cl)c2)CC1)Nc1ccc(F)c(Cl)c1`: the Potency is 9.27 µM (active).
In the case of `COc1ccc(OCc2nc3c4c(-c5ccccc5)c(-c5ccccc5)oc4ncn3n2)cc1`, the activity change, negative = inhibition is 3.1%.
For `COc1ccc(CNC(=O)c2cccc(N3CCCS3(=O)=O)c2)cc1OC`, the Potency was 5.21 µM (active).
As to `CCOc1ccccc1NC(=O)CN1C(=O)C(=O)c2ccccc21`, the Potency was 18.5 µM (active).
`CCOC(=O)c1ccc(NC(=O)c2nc(S(=O)(=O)Cc3ccccc3)ncc2Cl)cc1`: the Potency was 4.65 µM (active).
Take `O=C(c1ccc(CS(=O)c2ccccc2Cl)o1)N1CCN(c2cccc(Cl)c2)CC1` (configuration not stated): the Potency was 0.521 µM (active).
Regarding `CCCCOc1ccc(CN2C(=O)C(=O)c3cc(Br)cc(C)c32)cc1OC`, the Potency was 4.65 µM (active).
`CCCCN(C)CCNC(=O)c1cc2c(=O)n(C)c3ccccc3c2n1C`: the activity change, negative = inhibition is -0.172%.
In the case of `CCCCN(C)C(=O)CSc1c2c(nc3ccc(Cl)cc13)CCCC2`, the activity change, negative = inhibition is -13.3%.
Turning to `Cc1nn(CCCC(=O)NCc2cccc(Cl)c2)c(=O)c2c1sc1ccccc12`, the activity change, negative = inhibition is -2.73%.
As for `Cc1cc(C)c(NC(=O)C2CCN(c3nc4ccccc4n4cccc34)CC2)c(C)c1`, the Potency is 14.7 µM (active).
In the case of `CCS(=O)(=O)c1ccccc1C(=O)N(Cc1cccnc1)c1nc2cc(C)c(C)cc2s1`, the activity change, negative = inhibition was -10%.
On to `CCOc1ccc(NC(=O)CSc2oc(-c3ccccc3)nc2S(=O)(=O)c2ccc(Cl)cc2)cc1`, for which the activity change, negative = inhibition is -112%.
As for `O=C(NCc1ccc(F)cc1)c1ccc2c(Cl)c3c(nc2c1)CCCC3`, the activity change, negative = inhibition was 26.5%.
